Results taken from PubChem BioAssay (NCI).
This is part of a sample that, as a whole, favours compounds with a hit. Of some 83,000 tested, about 20% had one in any assay.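 For each line, cells grew in 96-well plates with the test compound present at a single concentration for 48 hours.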 A number with no mark means an inactive call. Calls of active or inactive are those of the source.

These compounds were tested on SK-OV-3 ovarian (assay: NCI-60 one-dose screen, 48 h (100 = growth as untreated, 0 = no growth, -100 = all killed)). Conditions: 10 µM unless noted.
Protocol: Growth inhibition of the SK-OV-3 human tumor cell line is measured as a screen for anti-cancer activity. Cells are grown in 96 well plates and exposed to the test compound for 48 hours. Compounds are tested at a single concentration, which is 10^-5 M for most compounds. The reported endpoint is percent growth (GI% or GIPRCNT), where numbers from 0 - 100% represent growth inhibition, and numbers from -100% - 0 represent cell death. For example, a value of 40 represents 60% growth inhibition. A value of 0 means no net growth occurred over the course of the experiment. A value of -40 indicates 40% of cells at the beginning of the experiment died by the end of the experiment. A value of -100 means all cells are dead at the end of the experiment.
NCI-60 Human Tumor Cell Lines Screen was performed using the standard one-dose NCI protocol, which is described in more detail at https://dtp.cancer.gov/discovery_development/nci-60/default.htm.
Compounds with GIPRCNT values below 10 were considered active. Activity score was based on GIPRCNT using the following formula: […]
Score is 0 for GIPRCNT values of 100 or above, 50 for GIPRCNT values of 0, and 100 for GIPRCNT values of -100.

Structure (SMILES) | growth
COc1cc(C2C(C#N)=C(N)Oc3cc4c(cc32)OCO4)cc2c1OCO2 (stereo not given) | -5.36% (active)
CCOC(=O)C#Cc1c(C(=O)OCC)nnn1[C@@H]1O[C@H](COC(C)=O)[C@@H](OC(C)=O)[C@H]1OC(C)=O | 109%
O=C(Cc1ccc([N+](=O)[O-])cc1)Oc1ccccc1 | 110%
COc1cc(CN(c2ccc(C)cc2)C2OC(=O)c3ccccc32)cc(OC)c1OC (stereo not given) | -6.21% (active)
CCN(CC)CCNC(=O)C(F)(F)C(F)(F)C(F)(F)F | 101%
COc1ccc(C(=O)OC2C(OC3C(O)COC(O[C@H]4C[C@H]5[C@@H]6CC=C7C[C@@H](O)CC[C@]7(C)[C@H]6CC[C@]5(C)[C@H]4[C@H](C)C(=O)CCC(C)C)C3OC(C)=O)OCC(O)C2O)cc1 (stereo not given in full) | -44.1% (active)
COCc1nc(NS(=O)(=O)c2ccc(N)cc2)nc(C)c1Br | 96.9%
Cc1ccc(NC(=O)c2sc3nc4c(cc3c2N)C(=O)CCC4)cc1Cl | 114%
O=C1CCCN1C(O)CCN(Cc1ccccc1)Cc1ccc(Cl)cc1 (stereo not given) | 101%
O=S1(=O)NCCCN1CCNc1nccc(-c2c(-c3cccc(O)c3)nc3sccn23)n1 | 43.6%
Cc1cc(-c2ccc(N=Nc3c(S(=O)(=O)O)cc4cc(S(=O)(=O)O)cc(O)c4c3O)c(C)c2)ccc1N=Nc1c(S(=O)(=O)O)cc2cc(S(=O)(=O)O)cc(O)c2c1O | 88.9%
COc1ccc2nc3cc(Cl)ccc3c(NC(=O)CSc3ccc(Cl)cc3)c2c1 | -94.2% (active)
O=[N+]([O-])c1ccc(N/N=C/c2ccccc2O)nc1 | 32.7%
CN(C)CCCN1c2ccccc2CCc2ccccc21 | 94.1%
COc1ccc(-c2cc(C(=O)Nc3ccc(C)cc3)nc3[nH]c(=O)sc23)cc1 | 68.4%
CC(=O)NC1C(O[C@H]2C[C@H]3[C@@H]4CC=C5C[C@@H](O)CC[C@]5(C)[C@H]4CC[C@]3(C)[C@H]2[C@H](C)C(=O)CCC(C)C)OCC(O)C1O (stereo not given in full) | 37.9%
CCC1N=C(N)N=C(N)N1c1ccc(Cl)cc1 (stereo not given) | 108%
CN1C(=O)NC(Cc2c[nH]c3c(Cl)cccc23)C1=O (stereo not given) | 113%
COc1cc(C2CC(c3ccc(Cl)cc3)=NN2C(C)=O)ccc1Oc1nc2c(c(=O)n(C)c(=O)n2C)n1C (stereo not given) | 112%
Clc1ccc(Cl)c(N=Cc2ccc3c(c2)OCO3)c1 | 105%

Structure (SMILES) | growth
NC(=S)N1N=C(c2ccc(Cl)cc2)CC1c1cc2ccccc2[nH]c1=O (stereo not given) | 104%
CC(C)(C)OC(=O)N1CCCN(CCNc2nccc(-c3c(-c4cccc(O)c4)nc4sccn34)n2)S1(=O)=O | 69.5%
COc1cccc(-c2nc3sccn3c2-c2ccnc(NCCN3CCCNS3(=O)=O)n2)c1 | 54.8%
C=CCOC(=O)C1=C(C)NC2=C(C(=O)CC(C)(C)C2)C1c1ccc(OC)cc1 (stereo not given) | 82.1%
C=CCOC(=O)C1=C(C)NC2=C(C(=O)CCC2)C1c1ccc(F)cc1 (stereo not given) | 86.6%
O=P(O)(O)C(O)(Cc1cccnc1)P(=O)(O)O | 111%
Cn1c(=O)c2c(nc(N/N=C/c3ccccc3Cl)n2C)n(C)c1=O | 110%
CC1CCCN(CCCCOc2ccc(-c3ccc(C#N)cc3)cc2)C1 (stereo not given) | 95.3%
CC(C)C/C=C/C=C/C(=O)N[C@@H](CC(N)=O)C(=O)N[C@@H]1C(=O)N[C@H](c2ccc(O)cc2)C(=O)N[C@H](CCCN)C(=O)N[C@H]([C@@H](C)O)C(=O)N[C@H](c2ccc(O)cc2)C(=O)N[C@H](c2ccc(O)cc2)C(=O)N[C@H]([C@H](C)O)C(=O)N[C@H](Cc2ccccc2)C(=O)N[C@H](CCCN)C(=O)N[C@H](c2ccc(O[C@H]3O[C@@H](CO)[C@@H](O)[C@@H](O)[C@H]3O[C@@H]3O[C@H](CO)[C@H](O)[C@H](O)[C@@H]3O)cc2)C(=O)N[C@H]([C@H](C)O)C(=O)N[C@H](c2ccc(O)cc2)C(=O)NCC(=O)N[C@H](CC(C)C)C(=O)N[C@H](C)C(=O)N[C@H](c2ccc(O)c(Cl)c2)C(=O)O[C@@H]1C(N)=O | 87.4%
Cc1ccsc1C(=O)CC(=O)C(F)(F)C(F)(F)C(F)(F)F | 103%
O=C(Nc1cccc(-n2ccc3c(NC(=O)c4ccccc4)nccc32)c1)c1ccc(Cl)c(Cl)c1 | 18.7%
COc1ccc(C(=O)OC2C(OC3C(O)COC(O[C@H]4C[C@H]5[C@@H]6CC=C7C[C@@H](O)CC[C@]7(C)[C@H]6CC[C@]5(C)[C@H]4[C@H](C)C(=O)CCC(C)C)C3OC(=O)C(C)C)OCC(O)C2O)cc1 (stereo not given in full) | -21.1% (active)
NC(CCC(=O)NC(CS)C(=O)NCC(=O)O)C(=O)O (stereo not given) | 116%
COc1ccc(-n2nc(C(=O)Nc3ccc(F)cc3)nc2-c2cc(OC)c(OC)c(OC)c2)cc1 | 94.8%
CN(C)c1ccc(C2(Cl)c3ccccc3N(C)c3ccccc32)cc1 | 77.6%
Cn1cnc([N+](=O)[O-])c1S(=O)(=O)Oc1cccc2ccccc12 | 95.8%
COC(=O)OC1C(O[C@H]2C[C@H]3[C@@H]4CC=C5C[C@@H](O)CC[C@]5(C)[C@H]4CC[C@]3(C)[C@H]2[C@H](C)C(=O)CCC(C)C)OCC(O)C1OC1OCC(O)C(O)C1OC(=O)c1ccc(OC)cc1 (stereo not given in full) | -44.5% (active)
O=c1c2cc(Br)cc(Br)c2nc(-c2ccc(Cl)cc2)n1/N=C/c1cccc(F)c1 | 52%
NC(N)=NC1CCCCC1 | 107%
CC(C)(C)c1nn(-c2ccccc2)c2c1C(=O)CSC(c1ccccc1Cl)N2 (stereo not given) | 7.26% (active)
